Source: PubChem BioAssay
TRPV1 ag: HTS Assay for Compounds that Act as Agonists of the Vanilloid Receptor 1 | activation, % at 8.33 µM | Transient receptor potential cation channel subfamily V member 1 (Homo sapiens), Q8NER1 | TRPV1-expressing cells, Fluo-8 calcium influx, agonist mode | 0.19% of 320,000 active; in the data active means activation above about 80%; inconclusive means between about 30% and that limit; further: 0% is about no effect
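Cells expressing TRPV1 were dye-loaded with Fluo-8 and read kinetically: 10 s baseline, 3 min after compound (agonist portion), then 2 min after EC20 capsaicin (allosteric enhancer portion). Calcium-bound dye fluorescence at 480/520 nm.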
Gal4-VP16 FLuc: VP16 counterscreen qHTS for inhibitors of ROR gamma transcriptional activity; Drosophila S2 Gal4-VP16 UAS-luciferase, luminescence, 20 h; Potency, µM (doses to about 53.6 µM), for the others: at the top dose activity, negative = inhibition, actives largely listed as inhibitors; 3.5% of 310,000 active; AID 2546, 2010;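 further: Gal4-VP16 expression switched on by copper sulfate through the metallothionein promoter; potency means the concentration at half of the fitted maximal effect; on the % scale 0 is the no-effect control and ±100 the full control effect; nearly all actives have a fitted effect of over 50% in size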
uPA generation: qHTS for Inhibitors of Cell Surface uPA Generation; Potency, µM (top dose mostly 38.3 µM), for the others: at the highest dose activity change, negative = inhibition, hits mostly inhibitors; cell surface uPA generation assay, qHTS; 0.31% of 330,000 active; active means well fitted inhibition curve with a large enough effect; inconclusive means small, poorly fitted or top-dose-only effect; inactive means no such curve, though single readings can be large or run the other way; tested in mouse RAW 264.7 cells; further: potency means the concentration at half of the fitted maximal effect; on the % scale 0 is the no-effect control and ±100 the full control effect; nearly all actives have a fitted effect of over 55% in size
TRPV1 PAM: HTS Assay for Compounds that Act as Potentiators of the Vanilloid Receptor 1. 0.02% of 320,000 active. AID 540277, 2011. potentiation, % at 8.33 µM. TRPV1-expressing cells, Fluo-8 calcium influx, capsaicin EC20 potentiation; in the data active means potentiation above about 80%; inconclusive means between about 30% and that limit; further: 0% is about no effect
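Cells expressing TRPV1 were dye-loaded with Fluo-8 and read kinetically: 10 s baseline, 3 min after compound (agonist portion), then 2 min after EC20 capsaicin (allosteric enhancer portion). Calcium-bound dye fluorescence at 480/520 nm.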
RORgamma inh: qHTS for inhibitors of ROR gamma transcriptional activity | 5.4% of 310,000 active | Nuclear receptor ROR-gamma (Mus musculus), P51450 | Potency, µM (highest dose often 53.6 µM), without a hit: top-dose activity change, negative = inhibition, usual class: inhibitors | Drosophila S2 Gal4-RORgamma UAS-luciferase reporter, 20 h; further: potency means the concentration at half of the fitted maximal effect; on the % scale 0 is the no-effect control and ±100 the full control effect; nearly all actives have a fitted effect of over 60% in size
Target sequence (P51450 whole entry, looked up, the tested form may be a part): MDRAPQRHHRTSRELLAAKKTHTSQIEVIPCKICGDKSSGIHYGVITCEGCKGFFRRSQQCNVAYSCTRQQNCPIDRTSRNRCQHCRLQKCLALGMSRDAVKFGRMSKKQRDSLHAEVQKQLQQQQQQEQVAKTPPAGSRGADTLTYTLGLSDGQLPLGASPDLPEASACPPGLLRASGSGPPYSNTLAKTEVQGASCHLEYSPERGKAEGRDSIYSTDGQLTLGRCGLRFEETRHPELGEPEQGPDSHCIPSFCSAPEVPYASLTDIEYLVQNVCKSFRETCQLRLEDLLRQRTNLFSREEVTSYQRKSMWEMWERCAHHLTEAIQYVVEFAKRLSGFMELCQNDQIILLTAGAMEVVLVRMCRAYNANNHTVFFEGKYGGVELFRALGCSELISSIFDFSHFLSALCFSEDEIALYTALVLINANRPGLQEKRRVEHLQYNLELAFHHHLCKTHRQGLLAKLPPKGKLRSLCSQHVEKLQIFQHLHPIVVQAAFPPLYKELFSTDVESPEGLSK
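ROR gamma transcriptional activity was tracked as Gal4-UAS luciferase output in stably transfected Drosophila Schneider cells, with compound added 1 hr before 700 uM copper sulfate induction and a 20 hr ambient-temperature incubation.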
* = called active by the depositor; ? = inconclusive; . = no result shown; [ ] = remark or other dose. Hits are enriched below; roughly 5.8% of the tested compounds scored in any of these assays. Unless noted, the call rests on the fitted dose curve; in most records, active means well fitted curve in the direction sought with a large enough effect; inconclusive means small, poorly fitted or top-dose-only effect, or another doubt; inactive means no such curve, though single readings can be large; an effect the other way counts as inactive or inconclusive.

SMILES	TRPV1 ag	Gal4-VP16 FLuc	uPA generation	TRPV1 PAM	RORgamma inh
COC(=O)c1ccccc1NC(=O)C1CC(c2ccccc2O)=NO1 (stereo unspecified)	20.6	?	5.9%	2.7	12.6µM*
O=C(/C=C/c1ccco1)NC(=S)Nc1ccccn1	0.3	?	-3.1%	10.8	10µM*
Cc1cccc(NC(=O)c2ccc(S(=O)(=O)C(F)F)cc2)c1C	86.5*	-77.0%	1.7%	12.0	?
COCCn1c(=S)[nH]c2cc(C(=O)N3CCCC(C)C3)ccc2c1=O (stereo unspecified)	0.2	?	-4.0%	7.9	?
CCOc1ccc(OCC)c(S(=O)(=O)NC2CC(C)(C)NC(C)(C)C2)c1	-1.6	-0.7%	-6.0%	6.0	-0.4%
O=C(N/N=C\c1ccccn1)c1ccccc1O	?	4.47µM*	2.2%	-10.3	2µM*
CCN(Cc1ccccc1)S(=O)(=O)c1ccc(C(=O)N2CCN(c3nc4ccccc4s3)CC2)cc1	-9.5	22.4µM*	1.0%	10.7	?
COc1ccc(-c2nc3cnc(N4CCN(C)CC4)nc3n(Cc3ccc(F)cc3)c2=O)cc1	.	0.8%	.	.	-15.9%
Cc1ccc(-c2nc(CSCC(=O)Nc3cc(C)on3)c(C)o2)cc1	.	6.31µM*	-11.0%	.	?
O=C1C=C(c2ccc(Oc3ccccc3)cc2)C[C@@H](c2ccc(F)cc2)C1	27.7	.	7.2%	-2.2	.
Cc1ccc(S(=O)(=O)N(CC(=O)NCC2CCCO2)Cc2ccc(F)cc2)cc1 (stereo unspecified)	?	-6.9%	3.1%	-5.5	-19.5%
COc1ccccc1/C=C/C=N/n1c(-c2cc(C)[nH]n2)n[nH]c1=S	9.3	?	0.3%	-3.5	?
O=S1(=O)N=C(Nc2nc3c(s2)CCCC3)c2ccccc21	-0.5	1.26µM*	-8.5%	-11.0	0.447µM*
CCOc1ccc2[nH]c(=O)c(C(c3nnnn3Cc3ccco3)N3CCN(C)CC3)cc2c1 (stereo unspecified)	1.7	3.55µM*	-1.8%	9.0	3.55µM*
S=C(NCc1ccc(Cl)c(Cl)c1)Nc1ccc2c(c1)OCO2	13.0	?	3.1%	-1.5	11.2µM*
CCn1c(C)nc2cc(S(=O)(=O)N3CCCC3)ccc21	-2.0	-17.4%	2.1%	9.3	?
CC(C)[C@H](N)C(=O)N[C@@H](CCC(N)=O)C(=O)NCC(=O)N[C@@H](CCC(=O)O)C(=O)N[C@@H](CCC(=O)O)C(=O)N[C@@H](CO)C(=O)N[C@@H](CC(N)=O)C(=O)N[C@@H](CC(=O)O)C(=O)N[C@@H](CCCCN)C(=O)O	.	-4.4%	.	.	0.1%
CC(=O)Nc1cccc(C(=O)/C=C/c2ccc(F)cc2)c1	10.2	?	-1.2%	-17.7	12.6µM*
O=C(NC(=S)Nc1nc2ccccc2s1)c1ccco1	15.3	1.26µM*	-7.9%	-24.2	0.891µM*
O=C(Nc1ccccc1Cl)c1ccc(Cl)cc1Cl	17.3	8.9%	-7.4%	-11.1	27.8%
COc1ccc(/C=N/NC(=O)c2ccc(O)cc2O)cc1CSc1ccccn1	?	2µM*	0.8%	-29.2	0.0891µM*
CC(OC(=O)C1CCN(S(=O)(=O)c2ccc(Cl)cc2)CC1)C(=O)NC1CCCCC1C (stereo unspecified)	-2.9	2.5%	-1.8%	3.8	42.5%
CC1CC1C(=O)N(C)CC(=O)Nc1cccc(F)c1 (stereo unspecified)	0.5	.	-3.6%	1.2	.
O=S(=O)(NC(=S)c1ccccc1)c1ccccc1	.	.	0.1%	.	.
Cc1ccccc1C(=O)N/N=C/c1ccccn1	-0.1	?	-8.2%	-5.8	10µM*
SMILES	TRPV1 ag	Gal4-VP16 FLuc	uPA generation	TRPV1 PAM	RORgamma inh
CCOC(=O)c1c(S(=O)(=O)NCc2ccco2)c(C)n(C)c1C	-1.7	3.7%	-1.8%	14.8	-8.2%
CC(C)c1c(C(=O)N/N=C/C=C/c2ccccc2)nnn1-c1nonc1N	?	5.62µM*	-3.7%	-26.6	4.47µM*
Cc1cccc(N=Nc2ccc(O)c3ncccc23)c1	-2.1	0.0355µM*	-8.3%	14.4	0.112µM*
O=C(CCN1CCc2ccccc21)c1ccc2c(c1)OCCO2	-2.4	11.2µM*	-5.5%	-0.1	-18.6%
C=CCNc1nc(Nc2ccccc2F)nc(OCC)n1	26.6	11.0%[10 µM]	-4.9%	-23.0	12.6µM*
COc1ccc(S(=O)(=O)N2CCOC23CCN(S(=O)(=O)c2c(C)cc(C)cc2C)CC3)cc1	-4.3	.	-2.6%	-0.6	.
